40 compounds from PubChem BioAssay AID1780 (National Center for Advancing Translational Sciences (NCATS), 2009) can be followed below.

Structures are written as SMILES. Calls of active or inactive are those of the source. Calls come from the whole dose curve; as a rule, active = well fitted curve in the direction sought with a large enough effect; inactive = no such curve, though single readings can be large or run the other way.

Chain of Pyruvate kinase PKM (Homo sapiens) (P14618 whole entry, looked up, canonical isoform): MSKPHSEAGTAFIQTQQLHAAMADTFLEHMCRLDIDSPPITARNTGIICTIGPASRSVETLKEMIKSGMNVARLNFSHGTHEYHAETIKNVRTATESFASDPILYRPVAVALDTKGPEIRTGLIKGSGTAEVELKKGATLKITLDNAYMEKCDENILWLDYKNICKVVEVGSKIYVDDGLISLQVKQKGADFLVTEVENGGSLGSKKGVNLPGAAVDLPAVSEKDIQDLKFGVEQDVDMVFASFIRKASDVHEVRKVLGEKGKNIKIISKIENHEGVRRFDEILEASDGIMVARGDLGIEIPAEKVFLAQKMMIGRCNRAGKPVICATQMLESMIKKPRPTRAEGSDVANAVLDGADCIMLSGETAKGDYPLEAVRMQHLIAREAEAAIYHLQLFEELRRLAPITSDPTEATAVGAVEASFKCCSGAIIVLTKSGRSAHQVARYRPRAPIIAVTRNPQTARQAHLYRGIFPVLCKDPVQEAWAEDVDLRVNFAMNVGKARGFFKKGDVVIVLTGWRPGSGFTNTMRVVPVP

This experiment has as its target Pyruvate kinase PKM (Homo sapiens) (UniProt P14618). As to the kind of experiment: Confirmation Concentration-Response Assay for Activators of Human Muscle isoform 1 Pyruvate Kinase. To be noted: purified hPK-M1, Kinase-Glo ATP luminescence, 1 h; series mostly up to 57.5 µM; activity change, positive = activation: at the top concentration. The text has this:
Confirmatory assay NIH Chemical Genomics Center [NCGC] Matthew G. Vander Heiden, M.D., Ph.D. [Harvard Medical School, 77 Avenue Louis Pasteur, Boston, MA 02115] NCGC Assay Overview: Human pyruvate kinase […] (hPK-M1) enzyme was supplied as a highly purified (>95% pure) preparation from Harvard Medical School and assayed for its ability to generate ATP from ADP using phosphoenolpyruvate (PEP) as a substrate. ATP generation was detected in a coupled reaction by luciferase-mediated luminescence, an ATP-dependent process. Pyruvate kinase substrates, PEP and ADP, were present in the assay at Km and approximately 10-fold below Km respectively. The enzyme was assayed at an intermediate level of activity to screen for both inhibitors and activators.
NCGC Assay Protocol Summary for M1-isoform: Three uL of substrate mix (at r.t.) in assay buffer (50 mM Imidazole pH7.2, 50 mM KCl, 7 mM MgCl2, 0.01% Tween 20, 0.05% BSA) was dispensed into white solid bottom 1,536 well microtiter plates so that the final concentrations of substrates in the assay were 0.1 mM ADP and 0.5 mM PEP. 23 nL of compound were delivered by a pin tool and 1 uL of enzyme mix (final concentration of 1 nM) in assay buffer (4 degree Celsius) was added. Plates were incubated at room temperature for 1 hour. Two uL of detection mix (Kinase-Glo, Promega; at 4 degree Celsius protected from light) was added and luminescence read by a ViewLux (Perkin Elmer) at 1 second exposure/plate. Data were normalized to the uninhibited (row 31). Additionally, a no enzyme and 5-fold enzyme control was dispensed in row 32, split equally between the two conditions.
On the technique in general: In Kinase-Glo more light means more ATP remaining.
For the compound `O=S(=O)(NCCCCCCNS(=O)(=O)c1c(F)cccc1F)c1ccc2c(c1)OCCO2`, the “activity change, positive = activation” value is 4.36% (inactive). On the same count and under the same terms, for `CC(C)c1cc2c(s1)c1cnn(Cc3ccccc3F)c(=O)c1n2C` the value was 3.69% (inactive); for `O=S(=O)(NCCCCNS(=O)(=O)c1c(F)cccc1F)c1ccc2c(c1)OCCO2`, -5.47% (inactive). `Cc1cc2c(s1)c1cnn(Cc3c(F)c(F)cc(F)c3F)c(=O)c1n2C`: the “activity change, positive = activation” value was 21% (inactive). Still for that read-out and setting: the value for `Cc1cc2c(s1)c1cnn(-c3ccccc3)c(=O)c1n2C` was -6.33% (inactive). The same measure, in the same setting: the value for `O=S(=O)(c1cccc(C(F)(F)F)c1)N1CCN(S(=O)(=O)c2ccc3c(c2)OCCO3)CC1` was -1.31% (inactive); that for `O=S(=O)(c1ccc2c(c1)OCCO2)N1CCN(S(=O)(=O)c2ccccc2F)CC1` was 7.38% (inactive). As to `O=S(=O)(NC1CCN(S(=O)(=O)c2c(F)cccc2F)CC1)c1ccc2c(c1)OCCO2`, the “activity change, positive = activation” value is 7.34% (inactive). `N#Cc1ccc(S(=O)(=O)N2CCN(S(=O)(=O)c3ccc4c(c3)OCCO4)CC2)cc1`: the “activity change, positive = activation” value was 9.21% (inactive). Same read-out and setting: the value for `Cc1cc2c(s1)c1cnn(Cc3c(F)cccc3F)c(=O)c1n2C` was 4.85% (inactive).

With `C[C@@H]1CN(S(=O)(=O)c2ccc3c(c2)OCCO3)CCN1S(=O)(=O)c1c(F)cccc1F`, the “activity change, positive = activation” value was 12% (inactive). As to `Cc1cc2c(s1)c1cnn(Cc3ccccc3F)c(=O)c1n2C(C)C`, the “activity change, positive = activation” value was 2.21% (inactive). Still for that read-out and setting: for `Cc1cc2c(s1)c1cnn(Cc3ccc(C)c(F)c3F)c(=O)c1n2C` the value was 2.33% (inactive). As to `Cn1c2ccsc2c2cnn(Cc3ccccc3F)c(=O)c21`, the “activity change, positive = activation” value is -0.235% (inactive). The same measure, in the same setting: the value for `O=S(=O)(c1ccc2c(c1)OCCO2)C1CCN(S(=O)(=O)c2c(F)cccc2F)CC1` was 7.52% (inactive). For the compound `COc1ccc(S(=O)(=O)N2CCN(S(=O)(=O)c3c(F)cccc3F)CC2)cc1`, the result was inactive. Same read-out and setting: for `COc1ccc(S(=O)(=O)N2CCN(S(=O)(=O)c3ccc(OC)cc3)CC2)cc1` the value was “inactive”; for `O=S(=O)(NC1CCC(NS(=O)(=O)c2c(F)cccc2F)CC1)c1ccc2c(c1)OCCO2` (stereo not given), “inactive”. Regarding `Cc1cc2c(s1)c1cnn(Cc3ccccc3Cl)c(=O)c1n2C`, the “activity change, positive = activation” value was 0.414% (inactive).

With `Cc1cc2[nH]c3c(=O)n(Cc4ccccc4F)ncc3c2s1`, the result was inactive.

With `O=S(=O)(c1ccc2c(c1)OCO2)N1CCN(S(=O)(=O)c2c(F)cccc2F)CC1`, the “activity change, positive = activation” value is 9.82% (inactive). As to `COc1ccc(Cn2ncc3c4sc(C)cc4n(C)c3c2=O)cc1F`, the “activity change, positive = activation” value is -3.8% (inactive). As for `Cn1c2cc(B(O)O)sc2c2cnn(Cc3ccccc3F)c(=O)c21`, the “activity change, positive = activation” value is -1.07% (inactive).

For the compound `Cc1cc2c(s1)c1cnn(Cc3cccc(Cl)c3)c(=O)c1n2C`, the “activity change, positive = activation” value was 13.6% (inactive). Same read-out and setting: the value for `CSc1cc2c(s1)c1cnn(Cc3ccccc3F)c(=O)c1n2C` was -1.18% (inactive). Regarding `CN1CCOc2ccc(S(=O)(=O)N3CCN(S(=O)(=O)c4c(F)cccc4F)CC3)cc21`, the compound was classed as inactive.

Regarding `COc1cc(F)c(S(=O)(=O)N2CCN(S(=O)(=O)c3ccc4c(c3)OCCO4)CC2)c(F)c1`, the “activity change, positive = activation” value is -4.44% (inactive). For the compound `Cc1cc2c(s1)c1cnn(Cc3ccccc3F)c(=O)c1n2C`, the compound was classed as inactive. For the compound `O=S(=O)(c1ccc2c(c1)OCCO2)N1CCN(S(=O)(=O)c2c(F)ccc(O)c2F)CC1`, the “activity change, positive = activation” value is -0.69% (inactive). Consider `O=S(=O)(NC1CCN(S(=O)(=O)c2ccc3c(c2)OCCO3)C1)c1c(F)cccc1F` (stereo not given), for which the “activity change, positive = activation” value is -2.48% (inactive). Regarding `O=S(=O)(c1ccc2ccccc2c1)N1CCN(S(=O)(=O)c2c(F)cccc2F)CC1`, the compound was called inactive.

Take `Cc1ccc(Cn2ncc3c4sc(C)cc4n(C)c3c2=O)c(C)c1`: the “activity change, positive = activation” value was -1.97% (inactive). Regarding `O=S(=O)(c1cccc(F)c1)N1CCN(S(=O)(=O)c2ccc3c(c2)OCCO3)CC1`, the “activity change, positive = activation” value is 7.95% (inactive). The same measure, in the same setting: the value for `Cc1cc2c(s1)c1cnn(Cc3ccc(F)cc3)c(=O)c1n2C` was -0.493% (inactive). With `CCn1c2cc(C)sc2c2cnn(Cc3ccccc3F)c(=O)c21`, the “activity change, positive = activation” value is 2.24% (inactive). On the same count and under the same terms, the value for `Cn1c2ccsc2c2ncn(Cc3ccccc3F)c(=O)c21` was -6.76% (inactive); that for `O=S(=O)(c1ccc2c(c1)OCCO2)N1CCN(S(=O)(=O)c2cc(F)c(F)cc2F)CC1` was 5.08% (inactive); that for `CC(=O)c1cc2c(s1)c1cnn(Cc3ccccc3F)c(=O)c1n2C` was -3.5% (inactive).

In the case of `O=S(=O)(c1ccccc1)N1CCN(S(=O)(=O)c2ccc3c(c2)OCCO3)CC1`, the “activity change, positive = activation” value was 7.14% (inactive). As for `O=S(=O)(c1ccc2c(c1)OCCO2)N1CCN(S(=O)(=O)c2ccc3c(c2)OCCO3)CC1`, the outcome was inactive.
